Screens (PubChem)
A488 fluor: qHTS Assay for Spectroscopic Profiling in A488 Spectral Region; compound autofluorescence, A488 spectral region, dye equivalency; Compound Type: qHTS ECL - MLSMR; max dye equivalency, M; 59,000 tested, 0.1% active
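Intrinsic compound fluorescence is measured in 100 mM Tris buffer at pH 8.0 following 15 min incubation at room temperature. Intensities at 480 nm excitation/540 nm emission are calibrated to an on-plate A488 concentration series, giving dye-equivalent concentrations.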
Texas Red fluor: qHTS Assay for Spectroscopic Profiling in Texas Red Spectral Region. Compound fluorescence, Texas Red channel, 547/618 nm; hits give high values. max dye-equivalent concentration, M. 59,000 tested, 0.06% active. AID 587, 2007; in the data active = max dye-equivalent concentration above about 10 nM; inconclusive = between about 1.1 nM and that limit
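Compound titrations in 100 mM Tris pH 8.0 were incubated 15 min at room temperature and read at 547 nm excitation / 618 nm emission. Texas Red six-point standard curve on each plate converted fluorescence to dye-equivalent concentration.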
Resorufin autofl: qHTS Assay for Spectroscopic Profiling in Resorufin Spectral Region. Compound fluorescence, resorufin region 547/598 nm, buffer; hits give high values. max dye-equivalent concentration, M. 59,000 tested, 0.04% active
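Read-out: intrinsic compound fluorescence at ex 547/em 598 nm after 15 min at RT in pH 8.0 Tris (100 mM). Values expressed as resorufin-equivalent concentration from per-plate standard series.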
Fluorescein fluor: qHTS Assay for Spectroscopic Profiling in Fluorescein Spectral Region; Compound autofluorescence, 480/540 nm, fluorescein-equivalent; hits give high values; max fluorescein-equivalent concentration, M; 59,000 tested, 0.91% active; in the data active = max fluorescein-equivalent concentration above about 10 nM; inconclusive = between about 1.1 nM and that limit
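Tris 100 mM pH 8.0; 15 min RT; CCD read, ex 480/em 540 nm. Output: fluorescein-equivalent concentration per compound concentration, from six-point dye series on each plate.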
Rhodamine autofl: qHTS Assay for Spectroscopic Profiling in Rhodamine Spectral Region. 59,000 tested, 0.05% active. Rhodamine-region fluorescence, 547/598 nm, Tris buffer; hits give high values. max dye-equivalent concentration, M; in the data active = max dye-equivalent concentration above about 11 nM; inconclusive = between about 1.1 nM and that limit
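Read-out is relative fluorescence at 547 nm excitation and 598 nm emission, expressed as dye-equivalent concentration using rhodamine standards on every plate. Each compound was profiled across a concentration series after 15 min in 100 mM Tris, pH 8.0.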
A647 fluor: qHTS Assay for Spectroscopic Profiling in A647 Spectral Region. max dye-equivalent concentration, M. AID 592, 2007. 59,000 tested, under 10 active. Compound fluorescence, A647 channel (570/671 nm), Tris buffer;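 note: values scaled relative to a standard on each plate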
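Spectral profiling of library compounds in pH 8.0 Tris: 15 min room-temperature incubation, single ex/em pair (570/671 nm), response normalized to Alexa 647 equivalents.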
* = called active by the depositor; i = inactive; ? = inconclusive. The list is not random: actives were taken first. Their share in the collection is about 0.9%. Unless noted, the rule behind the calls is not given here.

SMILES | A488 fluor | Texas Red fluor | Resorufin autofl | Fluorescein fluor | Rhodamine autofl | A647 fluor
CCNC(=O)[C@@H]1O[C@@H](n2cnc3c(N)nc(NCCc4ccc(CCC(=O)O)cc4)nc32)[C@H](O)[C@@H]1O | i | ? | i | i | i | 3.7e-09
COc1cccc(C2C3CN(C)CC=C3C(C#N)=C(N)C2(C#N)C#N)c1OC (stereo not drawn) | ? | i | i | 5.2e-08M* | i | 2.6e-08
COc1ccc(C2C=C(c3ccc(Cl)cc3)Nc3nc(NC(C)=O)nn32)cc1 (stereo not drawn) | i | i | i | 2.8e-08M* | i | 3.5e-09
CC1(C)S[C@@H]2[C@H](NC(=O)C(N)c3ccccc3)C(=O)N2[C@H]1C(=O)O (stereo partly drawn) | i | i | i | ? | i | 1e-09
CCOC(=O)C1=C(C(C)=O)C(c2cccnc2)C(C#N)=C(N)O1 (stereo not drawn) | i | ? | i | i | i | 3e-08
NC(=O)c1cc2ccc(O)cc2oc1=NCc1ccccc1 | 1.5e-08M* | i | i | 2.7e-07M* | i | 1.3e-09
CCSCCCC(=O)O | i | i | i | ? | i | 5.7e-08
Cn1c(CN2CCC(C(N)=O)CC2)c(C#N)c2ccccc21 | i | ? | i | ? | i | 6.4e-08
COCCn1c(=O)c(-c2cccs2)nc2cnc(Nc3ccccc3)nc21 | i | i | i | 2.7e-08M* | i | 2.6e-08
CC(=O)Oc1cc(OC(C)=O)c2c(=O)cc(-c3ccc(OC(C)=O)c(OC(C)=O)c3)oc2c1 | i | i | i | i | i | 1e-09
CCOC(=O)C1CCN(c2nc3ccccc3nc2C(C#N)C(=O)NCCc2ccccc2)CC1 (stereo not drawn) | i | i | i | 2.3e-08M* | i | 1e-09
C=CCn1c(=O)/c(=C/c2cc(OC)c(OC)c(OC)c2)s/c1=C(/C#N)c1nc2ccccc2n1C | 1.5e-08M* | i | i | 2.8e-07M* | i | 6.5e-08
CC(=O)N1C(=O)C(=C2C=C(C)OC(C)=C2)c2ccccc21 | 1.3e-08M* | i | i | 2.3e-07M* | i | 1.9e-08
COc1cccc(Cn2c(=O)c(-c3ccc(Cl)cc3)nc3cnc(OC)nc32)c1 | i | i | i | ? | i | 1.2e-08
Nc1nc(Cl)nc2c1ncn2[C@@H]1O[C@@H](COP(=O)(O)OP(=O)(O)OP(=O)(O)O)[C@@H](O)[C@H]1O | i | i | i | i | i | 2.7e-09
COc1ccc(C2CNC(=O)C2)cc1OC1CCCC1 (stereo not drawn) | i | i | i | 1.1e-08M* | i | 1.3e-09
CC(=O)Oc1ccc(/C=C\C(=O)C[C@@H]2O[C@@H](Oc3cc(OC(C)=O)c4c(c3)O[C@@H](c3ccc(OC(C)=O)cc3)CC4=O)[C@H](OC(C)=O)[C@H](OC(C)=O)[C@@H]2OC(C)=O)cc1 | i | i | i | 1.3e-08M* | i | 5.2e-09
CN1CCc2c(sc3c2C(=O)NC(c2ccco2)N3)C1 (stereo not drawn) | i | i | i | 1.3e-08M* | i | 4.3e-08
O=S(=O)(O)c1cc(N=[N+]([O-])c2cc(S(=O)(=O)O)c3ccccc3c2)cc2ccccc12 | i | ? | i | ? | i | 1.8e-09
Cc1cc(=O)[nH]c(SCCOc2ccc(OC(C)C)cc2)n1 | i | ? | ? | 2.2e-08M* | ? | 1.7e-08
COc1ccc(-n2c(=O)c(-c3ccc(Cl)cc3)nc3cnc(N4CCNCC4)nc32)cc1 | i | i | i | i | i | 1.7e-09
Cc1ccc(NC(=O)COC(=O)CCc2c[nH]c(=O)[nH]2)cc1 | i | i | i | ? | i | 1.3e-08
COCCn1c(=O)c(-c2cccc(C#N)c2)nc2cnc(Nc3ccccc3)nc21 | i | i | i | ? | i | 1.9e-08
CCOC(=O)C1CCCN(c2nc3ccccc3nc2C(C#N)C(=O)OCCOC)C1 (stereo not drawn) | i | i | i | ? | i | 2.7e-08
NC(=O)c1cc2ccc(O)cc2oc1=Nc1ccccc1 | i | i | i | ? | i | 2.5e-08
N[C@H](COP(=O)(O)O)C(=O)O | i | i | i | ? | i | 1e-08
CCOC(=O)N1CC=C2C(C#N)=C(N)C(C#N)(C#N)[C@H](c3ccsc3)[C@H]2C1 | i | ? | i | ? | i | 8e-09
N#Cc1ccc(CN2CC[C@@]3(CCCN(C(=O)c4cc(C(F)(F)F)cc(C(F)(F)F)c4)C3)C2)cc1 | i | i | i | i | i | 1.4e-08
Cc1ccc(C2NC(=O)c3c(sc4c3CCN(C)C4)N2)o1 (stereo not drawn) | i | i | i | 1.2e-08M* | i | 4e-08
